HIV RNase H inh-1: inhibitors of HIV-1 reverse transcriptase RNase H | RT-RNase H RNA/DNA duplex cleavage, fluorescence | P04585 | inhibition, % at 10 µM | 65,000 compounds, 1.9% hits; in the data active means inhibition above about 50%
HIV RNase H inh-2: confirmation of HIV-1 reverse transcriptase RNase H inhibitors | 1,000 compounds, 39% hits | shares compounds with HIV RNase H inh-1 | AID 651 | inhibition, % at 10 µM | Recombinant RT RNase H, fluorescent RNA/DNA duplex cleavage; in the data active means inhibition above about 48%; inconclusive means no clear call, values can overlap the other calls
* hit, by the source's call; u = inconclusive. The full list was thinned out, with hits kept by preference.

SMILES | HIV RNase H inh-1 | others
CCC(C)C(NC(=O)c1ccccc1NC(=O)c1ccco1)C(=O)O (stereo unspecified) | 2
Cc1cccc(N2CCN(C(=O)c3ccncc3)CC2C)c1 (stereo unspecified) | 2
Clc1ccccc1-c1nnc2sc(-c3ccc(Br)o3)nn12 | -20
C/C(Cl)=C/Cn1c(SCc2ccc(Cl)cc2)nc2c1c(=O)[nH]c(=O)n2C | 35
O=C(CSc1nc2ccccc2s1)NC(=O)NCc1ccco1 | 0
CCn1c(=O)cc(SCC(=O)NCCN2CCN(Cc3ccccc3)CC2)c2ccccc21 | 0
Cc1noc(C)c1CSc1ccccc1C(=O)Nc1nccs1 | -17
CCOC(=O)c1c(N)sn(-c2ccccc2C)c1=S | 92* | HIV RNase H inh-2=71*
CC(=O)C1=C(C)NC(SCC(=O)c2ccc(C)cc2)=C(C#N)C1c1ccco1 (stereo unspecified) | -22
COc1ccc(-n2c(O)c(/C=N/n3cnnc3)c3ccccc3c2=O)cc1 | 4
COC(=O)c1ccc2c(c1)NC(=O)C(N1CCCC1)S2 (stereo unspecified) | 4
Cc1cc2nc(-c3ccc(SCC(=O)N4CCOCC4)nc3)[nH]c2cc1C | 7
Cc1nc(CC(=O)N2CCN(c3cccc(C)c3C)CC2)cs1 | 0
CCOc1ccc(C(C)=O)cc1COc1ccc(-n2cnnn2)cc1 | -9
CCCCNC(=O)CC1Nc2ccccc2NC1=O (stereo unspecified) | 0
COc1ccc(-n2nc3cc(C)c(NC(=O)CC(C)C)cc3n2)cc1 | 65* | HIV RNase H inh-2=61*
CC1(C)Cc2c(C#N)c(N)sc(=S)c2CO1 | 82* | HIV RNase H inh-2=40
COCCSc1ccccc1C(=O)Nc1cc(C)on1 | 80* | HIV RNase H inh-2=63*
CCOC(=O)C1CCN(C(=O)CSc2nnc(-c3ccco3)n2-c2ccccc2)CC1 | -10
CCOc1ccc(-c2nnc3sc(COc4ccc(Cl)cc4)nn23)cc1 | -11
Cc1cc(NC(=O)COC(=O)c2c(C)nn(Cc3ccccc3)c2Cl)no1 | 4
CCn1c(Cc2ccccc2)nnc1SCC(=O)Nc1nc(C)c(C)s1 | 64* | HIV RNase H inh-2=12
Cc1cc(C(=O)CSc2n[nH]c(N)n2)c(C)n1-c1cc(F)ccc1F | -33
CC(C)OC(=O)c1c(F)c(F)c(N2CCOCC2)c(F)c1F | -1
COc1ccc(N2CSC3=C(C#N)C(c4cc(OC)c(OC)cc4OC)CC(=O)N3C2)c(OC)c1 (stereo unspecified) | 86* | HIV RNase H inh-2=73*
SMILES | HIV RNase H inh-1 | others
CCC(C)(C)n1nnnc1CN1CCN(c2nc3cc(OC)ccc3cc2C#N)CC1 | -14
O=C(CC1(C(F)(F)F)OCCO1)Nc1ccc2c(c1)OCO2 | 2
O=P1(c2ccccc2)C=Cn2c1cc1c2CCCC1 (stereo unspecified) | 3
CCCC1COC(Cn2cncn2)(c2ccc(C)cc2)O1 (stereo unspecified) | -11
O=C(Nc1ncc(Br)s1)C(Cc1ccccc1)n1cccc1 (stereo unspecified) | 10
CCCN1c2cccc3cccc(c23)S1(=O)=O | -62
COc1ccc(CCNC(=O)Cn2cnc3c(nnn3Cc3ccccc3F)c2=O)cc1OC | 7
COCCCNC(=O)C1CCN(C(=O)Nc2ccc(Cl)cc2)CC1 | 3
COc1ccc(C(=O)NCC23C=CC(O2)C2C(=O)N(Cc4ccccc4)C(=O)C23)cc1 (stereo unspecified) | 1
Cc1cc2ncn(C(=O)c3c(-c4ccccc4Cl)noc3C)c2cc1C | -17
NC(=O)CN(c1ccccc1)C1SC(=O)N(Cc2ccccc2)C1=O (stereo unspecified) | 2
COC(=O)CCN(C(=O)C1C2CC3CC(C2)CC1C3)c1ccccn1 (stereo unspecified) | -4
COC(=O)c1cc(Br)c(=O)n(-c2ccc(C(C)=O)cc2)c1 | 0
CC(=Nc1ccccc1)Nc1ccccc1 | 25
COc1ccc(C2C(C#N)=C(C)NC3=C2C(=O)CC(C)(C)C3)c(OC)c1 (stereo unspecified) | 5
COc1ccc(C(=O)CSc2nnc(-c3cc(C)cc(C)c3)o2)cc1 | -7
Fc1ccc(-c2nnc3sc(C4COc5ccccc5O4)nn23)cc1 (stereo unspecified) | -15
C=CCNS(=O)(=O)c1nc(C)c(Cl)c(C)c1C#N | -20
O=C1c2ccccc2CC1Sc1nnc(-c2ccccn2)o1 (stereo unspecified) | 32
COc1ccc(N2CSC3=C(C#N)C(c4cccs4)CC(=O)N3C2)cc1 (stereo unspecified) | 68* | HIV RNase H inh-2=u
CCOc1ccc(N2Cc3ccccc3C2)cc1 | 73* | HIV RNase H inh-2=61*
COc1ccc2c(c1)c(=O)cc(C)n2CC(=O)NCc1ccco1 | -6
Cc1ccc(SCC(=O)NCCCN2CCOCC2)cc1 | -2
CCOC(=O)c1c(-c2cccs2)csc1NC(=O)CN1CCOCC1 | -22
CCOC(=O)c1sc2nc3c(cc2c1N)COC(C)(C)C3 | 2
SMILES | HIV RNase H inh-1 | others
O=C(CN1CCN(S(=O)(=O)c2ccc(Br)cc2)CC1)Nc1ccc2c(c1)OCCO2 | -3
CSCC[C@H](NC(=O)OC(C)(C)C)c1nnc(SCC=C(C)C)o1 | -1
C=CCNc1nc(C2(C)CC3(CC(C)(C)OC3=O)C(=O)O2)cs1 (stereo unspecified) | 57* | HIV RNase H inh-2=24
CC1(c2ccccc2)NC(=O)N(CC(=O)Nc2cccc(C#N)c2)C1=O (stereo unspecified) | 3
Fc1ccc(-c2nn3c(C4COc5ccccc5O4)nnc3s2)cc1 (stereo unspecified) | 2
CC(NC(=O)Cc1cccs1)C(c1cccs1)N1CCOCC1 (stereo unspecified) | 9
C=CCn1c(SCCN2CCOCC2)nc2c1c(=O)[nH]c(=O)n2C | -2
Cn1cc(/C=N/n2cnc3sc4c(c3c2=O)CCCC4)c2ccccc21 | -6
CCN(C(=O)c1cc2cccc(OC)c2oc1=O)c1ccccc1 | 4
Cc1ccc(C(=O)NCCCn2ccnc2)o1 | 2
COc1ccc(C)cc1S(=O)(=O)N(CC(=O)N1CCCC1)c1ccccc1 | -8
O=C(C1=COCCO1)N1CCN(C(c2ccccc2)c2ccccc2)CC1 | -2
O=C(c1coc(=O)c(Br)c1)N1CCOCC1 | 61* | HIV RNase H inh-2=48
Cc1c(C(=O)N2CCOCC2)sc(NC(=O)c2ccc3c(c2)OCO3)c1C#N | 4
Cn1c(N2CCC(C(N)=O)CC2)nc2c1c(=O)n(Cc1cccc(Br)c1)c(=O)n2C | -11
CCOC(=O)c1c(N)sc2c1CCCC2 | 85* | HIV RNase H inh-2=-1
CCOC(=O)c1sc(NC(=O)c2c(C)noc2C)c(C(=O)OCC)c1C | 8
Cc1cccc(N2CCN(C(=O)Cn3sc4nc(C)cc(C)c4c3=O)CC2C)c1 (stereo unspecified) | 93* | HIV RNase H inh-2=56*
CCCCCC#CCC#CCC#CCC#CCCCC(=O)O | 97* | HIV RNase H inh-2=66*

Source: PubChem (University of Pittsburgh Molecular Library Screening Center)
